Measured values reported in PubChem BioAssay AID1159580 (chemical genetic matrix, 2015).
The campaign covered roughly 5,500 compounds. About 2,000 (36%) were called active. Roughly 18% stayed inconclusive and do not appear here. Rule as the data show it: active = normalized growth mostly below about 0.91 (no sharp cut-off); inconclusive = no clear call, values can overlap the other calls; inactive = mostly above about 0.92. Some of the results follow.

Assay: chemical genetic growth profiling, strain panel (AID 1159580);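 also: tested at 20 µM; growth read once vehicle control cultures reached saturation at 30 °C; 1 = growth at the plate median or of vehicle wells; lower values mean less growth of the strain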
Conditions: growth OD

Measured: normalized growth

C[C@@H]1C[C@@H]([C@H](O)CC2CC(=O)NC(=O)C2)C(=O)[C@@H](C)C1
inactive: S. cerevisiae deletion strains, locus YOL012C, strain htz1 0.234
active: S. cerevisiae deletion strains, locus YJR075W, strain HOC1, active compounds read low 0.0698 | S. cerevisiae deletion strains, locus YKL009W, strain mrt4, active compounds read low 0.0696 | S. cerevisiae deletion strains, locus YKL068W, active compounds read low 0.0541 | S. cerevisiae deletion strains, locus YKL085W, strain MDH1 (second series), active compounds read low 0.0512 | S. cerevisiae deletion strains, locus YKL085W, strain MDH1, active compounds read low 0.0512 | S. cerevisiae deletion strains, locus YKL160W, strain elf1, active compounds read low 0.0661 | S. cerevisiae deletion strains, locus YKL190W, strain CNB1, active compounds read low 0.0498 | S. cerevisiae deletion strains, locus YKR001C, strain vps1, active compounds read low 0.0635 | S. cerevisiae deletion strains, locus YKR026C, strain gcn3, active compounds read low 0.0607 | S. cerevisiae deletion strains, locus YKR091W, strain srl3, active compounds read low 0.0583 | S. cerevisiae deletion strains, locus YLL001W, strain dnm1, active compounds read low 0.0597 | S. cerevisiae deletion strains, locus YLL026W, active compounds read low 0.0551 | S. cerevisiae deletion strains, locus YLL041C, strain sdh2, active compounds read low 0.0553 | S. cerevisiae deletion strains, locus YLR027C, strain aat2, active compounds read low 0.0609 | S. cerevisiae deletion strains, locus YLR039C, strain RIC1, active compounds read low 0.0922 | S. cerevisiae deletion strains, locus YLR058C, strain SHM2, active compounds read low 0.041 | S. cerevisiae deletion strains, locus YLR102C, strain apc9, active compounds read low 0.0592 | S. cerevisiae deletion strains, locus YLR113W, strain HOG1, active compounds read low 0.12 | S. cerevisiae deletion strains, locus YLR221C, strain rsa3, active compounds read low 0.0588 | S. cerevisiae deletion strains, locus YLR258W, strain gsy2, active compounds read low 0.0568 | S. cerevisiae deletion strains, locus YLR262C, strain YPT6 (second series), active compounds read low 0.0723 | S. cerevisiae deletion strains, locus YLR262C, strain YPT6, active compounds read low 0.108 | S. cerevisiae deletion strains, locus YLR268W, strain sec22, active compounds read low 0.0667 | S. cerevisiae deletion strains, locus YLR320W, strain mms22, active compounds read low 0.0766 | S. cerevisiae deletion strains, locus YLR330W, strain CHS5, active compounds read low 0.0515 | S. cerevisiae deletion strains, locus YLR342W, strain FKS1 (second series), active compounds read low 0.0688 | S. cerevisiae deletion strains, locus YLR342W, strain FKS1, active compounds read low 0.0659 | S. cerevisiae deletion strains, locus YLR357W, strain rsc2, active compounds read low 0.119 | S. cerevisiae deletion strains, locus YLR370C, strain arc18, active compounds read low 0.0598 | S. cerevisiae deletion strains, locus YLR371W, strain rom2, active compounds read low 0.0594 | S. cerevisiae deletion strains, locus YLR384C, strain iki3, active compounds read low 0.0596 | S. cerevisiae deletion strains, locus YLR418C, strain cdc73, active compounds read low 0.0977 | S. cerevisiae deletion strains, locus YML016C, strain PPZ1, active compounds read low 0.055 | S. cerevisiae deletion strains, locus YML032C, strain rad52, active compounds read low 0.0671 | S. cerevisiae deletion strains, locus YML120C, strain ndi1, active compounds read low 0.0554 | S. cerevisiae deletion strains, locus YML124C, strain tub3, active compounds read low 0.0568 | S. cerevisiae deletion strains, locus YMR058W, strain fet3, active compounds read low 0.0596 | S. cerevisiae deletion strains, locus YMR078C, strain ctf18, active compounds read low 0.0691 | S. cerevisiae deletion strains, locus YMR125W, strain sto1, active compounds read low 0.0765 | S. cerevisiae deletion strains, locus YMR129W, active compounds read low 0.0549 | S. cerevisiae deletion strains, locus YMR205C, strain PFK2, active compounds read low 0.0823 | S. cerevisiae deletion strains, locus YMR223W, strain ubp8, active compounds read low 0.065 | S. cerevisiae deletion strains, locus YMR231W, strain pep5, active compounds read low 0.0689 | S. cerevisiae deletion strains, locus YMR263W, strain SAP30, active compounds read low 0.0637 | S. cerevisiae deletion strains, locus YMR307W, strain GAS1, active compounds read low 0.121 | S. cerevisiae deletion strains, locus YNL067W, strain RPL9B, active compounds read low 0.0574 | S. cerevisiae deletion strains, locus YNL071W, strain lat1, active compounds read low 0.0587 | S. cerevisiae deletion strains, locus YNL128W, strain TEP1, active compounds read low 0.0594 | S. cerevisiae deletion strains, locus YNL153C, strain GIM3, active compounds read low 0.0488 | S. cerevisiae deletion strains, locus YNL183C, strain NPR1, active compounds read low -0.00319 | S. cerevisiae deletion strains, locus YNL209W, strain ssb2, active compounds read low 0.0566 | S. cerevisiae deletion strains, locus YNL233W, strain BNI4, active compounds read low 0.0543 | S. cerevisiae deletion strains, locus YNL248C, strain rpa49, active compounds read low 0.0754 | S. cerevisiae deletion strains, locus YNL250W, strain rad50, active compounds read low 0.0626 | S. cerevisiae deletion strains, locus YNL271C, strain bni1, active compounds read low 0.0609 | S. cerevisiae deletion strains, locus YNL298W, strain CLA4, active compounds read low 0.0597 | S. cerevisiae deletion strains, locus YNL307C, strain MCK1, active compounds read low 0.0682 | S. cerevisiae deletion strains, locus YNL322C, strain KRE1 (second series), active compounds read low 0.0709 | S. cerevisiae deletion strains, locus YNL322C, strain KRE1, active compounds read low 0.0498 | S. cerevisiae deletion strains, locus YNR049C, strain mso1, active compounds read low 0.0539 | S. cerevisiae deletion strains, locus YNR052C, strain pop2, active compounds read low 0.0603 | S. cerevisiae deletion strains, locus YOL006C, strain TOP1, active compounds read low 0.0855 | S. cerevisiae deletion strains, locus YOL147C, strain pex11, active compounds read low 0.0565 | S. cerevisiae deletion strains, locus YOR001W, strain rrp6, active compounds read low 0.0676 | S. cerevisiae deletion strains, locus YOR061W, strain CKA2, active compounds read low 0.0412 | S. cerevisiae deletion strains, locus YOR069W, strain VPS5, active compounds read low 0.0494 | S. cerevisiae deletion strains, locus YOR070C, strain gyp1, active compounds read low 0.056 | S. cerevisiae deletion strains, locus YOR080W, strain dia2, active compounds read low 0.0619 | S. cerevisiae deletion strains, locus YOR083W, strain WHI5, active compounds read low 0.0654 | S. cerevisiae deletion strains, locus YOR106W, strain vam3, active compounds read low 0.0681 | S. cerevisiae deletion strains, locus YOR136W, strain idh2, active compounds read low 0.0689 | S. cerevisiae deletion strains, locus YOR144C, strain elg1, active compounds read low 0.0565 | S. cerevisiae deletion strains, locus YOR184W, strain ser1, active compounds read low 0.0727 | S. cerevisiae deletion strains, locus YOR231W, strain MKK1, active compounds read low 0.111 | S. cerevisiae deletion strains, locus YOR265W, strain rbl2, active compounds read low 0.0548 | S. cerevisiae deletion strains, locus YOR270C, strain vph1, active compounds read low 0.1 | S. cerevisiae deletion strains, locus YOR290C, strain snf2, active compounds read low 0.0637 | S. cerevisiae deletion strains, locus YOR316C, strain cot1, active compounds read low 0.0575 | S. cerevisiae deletion strains, locus YPL051W, strain arl3, active compounds read low 0.0621 | S. cerevisiae deletion strains, locus YPL055C, strain LGE1, active compounds read low 0.0743 | S. cerevisiae deletion strains, locus YPL078C, strain atp4, active compounds read low 0.0696 | S. cerevisiae deletion strains, locus YPL106C, strain sse1, active compounds read low 0.0938 | S. cerevisiae deletion strains, locus YPL240C, strain hsp82, active compounds read low 0.0556 | S. cerevisiae deletion strains, locus YPL241C, strain CIN2, active compounds read low 0.0514 | S. cerevisiae deletion strains, locus YPL256C, strain CLN2, active compounds read low 0.112 | S. cerevisiae deletion strains, locus YPR119W, strain clb2, active compounds read low 0.0611 | S. cerevisiae deletion strains, locus YPR141C, strain kar3, active compounds read low 0.0644 | S. cerevisiae deletion strains, locus YPR163C, strain tif3, active compounds read low 0.0667 | S. cerevisiae deletion strains, locus YPR167C, strain met16, active compounds read low 0.0591 | S. cerevisiae deletion strains, strain wtn01, active compounds read low 0.0603 | S. cerevisiae strains, strain wild type, active compounds read low 0.0494
